Experimental data published in PubChem BioAssay AID1159580 (chemical genetic matrix, 2015).
Out of some 5,500 compounds screened, about 2,000 (36%) were called active. About 18% were inconclusive and are not listed. Rule as the data show it: active = normalized growth mostly below about 0.91 (no sharp cut-off); inconclusive = no clear call, values can overlap the other calls; inactive = mostly above about 0.92. This is one part of the list.

Assay: chemical genetic growth profiling, strain panel (AID 1159580);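 also: tested at 20 µM; growth read once vehicle control cultures reached saturation at 30 °C; 1 = growth at the plate median or of vehicle wells; lower values mean less growth of the strain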
Conditions: growth OD

Measured: normalized growth

COC1=C[C@@H]2[C@@H]3Cc4ccc(OC)c(O)c4[C@]2(CCN3C)CC1=O
inactive: S. cerevisiae deletion strains, locus YJR075W, strain HOC1, stronger effect = lower value 0.928 | S. cerevisiae deletion strains, locus YKL009W, strain mrt4, stronger effect = lower value 0.978 | S. cerevisiae deletion strains, locus YKL068W, stronger effect = lower value 0.977 | S. cerevisiae deletion strains, locus YKL085W, strain MDH1 (second series), stronger effect = lower value 0.979 | S. cerevisiae deletion strains, locus YKL085W, strain MDH1, stronger effect = lower value 0.979 | S. cerevisiae deletion strains, locus YKL160W, strain elf1, stronger effect = lower value 0.996 | S. cerevisiae deletion strains, locus YKL190W, strain CNB1, stronger effect = lower value 0.977 | S. cerevisiae deletion strains, locus YKR001C, strain vps1, stronger effect = lower value 0.992 | S. cerevisiae deletion strains, locus YKR026C, strain gcn3, stronger effect = lower value 1 | S. cerevisiae deletion strains, locus YKR091W, strain srl3, stronger effect = lower value 0.984 | S. cerevisiae deletion strains, locus YLL001W, strain dnm1, stronger effect = lower value 0.997 | S. cerevisiae deletion strains, locus YLL026W, stronger effect = lower value 0.982 | S. cerevisiae deletion strains, locus YLL041C, strain sdh2, stronger effect = lower value 1 | S. cerevisiae deletion strains, locus YLR027C, strain aat2, stronger effect = lower value 1 | S. cerevisiae deletion strains, locus YLR039C, strain RIC1, stronger effect = lower value 0.98 | S. cerevisiae deletion strains, locus YLR058C, strain SHM2, stronger effect = lower value 0.976 | S. cerevisiae deletion strains, locus YLR102C, strain apc9, stronger effect = lower value 0.971 | S. cerevisiae deletion strains, locus YLR113W, strain HOG1, stronger effect = lower value 1.01 | S. cerevisiae deletion strains, locus YLR221C, strain rsa3, stronger effect = lower value 0.993 | S. cerevisiae deletion strains, locus YLR258W, strain gsy2, stronger effect = lower value 0.987 | S. cerevisiae deletion strains, locus YLR262C, strain YPT6 (second series), stronger effect = lower value 0.999 | S. cerevisiae deletion strains, locus YLR262C, strain YPT6, stronger effect = lower value 0.926 | S. cerevisiae deletion strains, locus YLR268W, strain sec22, stronger effect = lower value 0.967 | S. cerevisiae deletion strains, locus YLR320W, strain mms22, stronger effect = lower value 1 | S. cerevisiae deletion strains, locus YLR330W, strain CHS5, stronger effect = lower value 0.999 | S. cerevisiae deletion strains, locus YLR342W, strain FKS1 (second series), stronger effect = lower value 1.03 | S. cerevisiae deletion strains, locus YLR342W, strain FKS1, stronger effect = lower value 1 | S. cerevisiae deletion strains, locus YLR357W, strain rsc2, stronger effect = lower value 0.943 | S. cerevisiae deletion strains, locus YLR370C, strain arc18, stronger effect = lower value 1 | S. cerevisiae deletion strains, locus YLR371W, strain rom2, stronger effect = lower value 0.952 | S. cerevisiae deletion strains, locus YLR384C, strain iki3, stronger effect = lower value 0.987 | S. cerevisiae deletion strains, locus YLR418C, strain cdc73, stronger effect = lower value 0.969 | S. cerevisiae deletion strains, locus YML016C, strain PPZ1, stronger effect = lower value 0.979 | S. cerevisiae deletion strains, locus YML032C, strain rad52, stronger effect = lower value 0.985 | S. cerevisiae deletion strains, locus YML120C, strain ndi1, stronger effect = lower value 1 | S. cerevisiae deletion strains, locus YML124C, strain tub3, stronger effect = lower value 0.986 | S. cerevisiae deletion strains, locus YMR058W, strain fet3, stronger effect = lower value 1.01 | S. cerevisiae deletion strains, locus YMR078C, strain ctf18, stronger effect = lower value 0.977 | S. cerevisiae deletion strains, locus YMR125W, strain sto1, stronger effect = lower value 0.975 | S. cerevisiae deletion strains, locus YMR129W, stronger effect = lower value 1 | S. cerevisiae deletion strains, locus YMR205C, strain PFK2, stronger effect = lower value 0.985 | S. cerevisiae deletion strains, locus YMR231W, strain pep5, stronger effect = lower value 0.995 | S. cerevisiae deletion strains, locus YMR263W, strain SAP30, stronger effect = lower value 0.962 | S. cerevisiae deletion strains, locus YMR307W, strain GAS1, stronger effect = lower value 1.03 | S. cerevisiae deletion strains, locus YNL067W, strain RPL9B, stronger effect = lower value 0.988 | S. cerevisiae deletion strains, locus YNL071W, strain lat1, stronger effect = lower value 0.996 | S. cerevisiae deletion strains, locus YNL128W, strain TEP1, stronger effect = lower value 0.961 | S. cerevisiae deletion strains, locus YNL153C, strain GIM3, stronger effect = lower value 0.96 | S. cerevisiae deletion strains, locus YNL183C, strain NPR1, stronger effect = lower value 0.959 | S. cerevisiae deletion strains, locus YNL209W, strain ssb2, stronger effect = lower value 1.01 | S. cerevisiae deletion strains, locus YNL233W, strain BNI4, stronger effect = lower value 0.979 | S. cerevisiae deletion strains, locus YNL248C, strain rpa49, stronger effect = lower value 0.978 | S. cerevisiae deletion strains, locus YNL250W, strain rad50, stronger effect = lower value 0.981 | S. cerevisiae deletion strains, locus YNL271C, strain bni1, stronger effect = lower value 0.988 | S. cerevisiae deletion strains, locus YNL298W, strain CLA4, stronger effect = lower value 0.96 | S. cerevisiae deletion strains, locus YNL307C, strain MCK1, stronger effect = lower value 0.989 | S. cerevisiae deletion strains, locus YNL322C, strain KRE1 (second series), stronger effect = lower value 0.975 | S. cerevisiae deletion strains, locus YNL322C, strain KRE1, stronger effect = lower value 0.98 | S. cerevisiae deletion strains, locus YNR049C, strain mso1, stronger effect = lower value 1.01 | S. cerevisiae deletion strains, locus YNR052C, strain pop2, stronger effect = lower value 0.982 | S. cerevisiae deletion strains, locus YOL006C, strain TOP1, stronger effect = lower value 0.942 | S. cerevisiae deletion strains, locus YOL012C, strain htz1 2.19 | S. cerevisiae deletion strains, locus YOL147C, strain pex11, stronger effect = lower value 0.992 | S. cerevisiae deletion strains, locus YOR001W, strain rrp6, stronger effect = lower value 1.01 | S. cerevisiae deletion strains, locus YOR061W, strain CKA2, stronger effect = lower value 0.962 | S. cerevisiae deletion strains, locus YOR069W, strain VPS5, stronger effect = lower value 0.987 | S. cerevisiae deletion strains, locus YOR070C, strain gyp1, stronger effect = lower value 0.986 | S. cerevisiae deletion strains, locus YOR080W, strain dia2, stronger effect = lower value 0.999 | S. cerevisiae deletion strains, locus YOR083W, strain WHI5, stronger effect = lower value 0.974 | S. cerevisiae deletion strains, locus YOR106W, strain vam3, stronger effect = lower value 0.997 | S. cerevisiae deletion strains, locus YOR136W, strain idh2, stronger effect = lower value 0.988 | S. cerevisiae deletion strains, locus YOR144C, strain elg1, stronger effect = lower value 0.986 | S. cerevisiae deletion strains, locus YOR184W, strain ser1, stronger effect = lower value 0.99 | S. cerevisiae deletion strains, locus YOR231W, strain MKK1, stronger effect = lower value 0.998 | S. cerevisiae deletion strains, locus YOR265W, strain rbl2, stronger effect = lower value 1.01 | S. cerevisiae deletion strains, locus YOR270C, strain vph1, stronger effect = lower value 0.996 | S. cerevisiae deletion strains, locus YOR290C, strain snf2, stronger effect = lower value 0.987 | S. cerevisiae deletion strains, locus YOR316C, strain cot1, stronger effect = lower value 0.965 | S. cerevisiae deletion strains, locus YPL051W, strain arl3, stronger effect = lower value 0.985 | S. cerevisiae deletion strains, locus YPL055C, strain LGE1, stronger effect = lower value 0.9 | S. cerevisiae deletion strains, locus YPL078C, strain atp4, stronger effect = lower value 0.983 | S. cerevisiae deletion strains, locus YPL106C, strain sse1, stronger effect = lower value 0.961 | S. cerevisiae deletion strains, locus YPL240C, strain hsp82, stronger effect = lower value 0.985 | S. cerevisiae deletion strains, locus YPL241C, strain CIN2, stronger effect = lower value 0.985 | S. cerevisiae deletion strains, locus YPL256C, strain CLN2, stronger effect = lower value 1.02 | S. cerevisiae deletion strains, locus YPR119W, strain clb2, stronger effect = lower value 0.984 | S. cerevisiae deletion strains, locus YPR141C, strain kar3, stronger effect = lower value 0.945 | S. cerevisiae deletion strains, locus YPR163C, strain tif3, stronger effect = lower value 0.983 | S. cerevisiae deletion strains, locus YPR167C, strain met16, stronger effect = lower value 0.979 | S. cerevisiae deletion strains, strain wtn01, stronger effect = lower value 0.992 | S. cerevisiae strains, strain wild type, stronger effect = lower value 0.992
